Measurements from PubChem BioAssay (NCATS).
Inconclusive results are not listed. Activity calls are given as the source filed them. Unless noted, calls follow the shape of the dose curve; as a rule, active = well fitted curve in the direction sought with a large enough effect; inconclusive = small, poorly fitted or top-dose-only effect, or another doubt; inactive = no such curve, though single readings can be large; an effect the other way counts as inactive or inconclusive.

Experiments:
[1] = P-glycoprotein substrates identified in KB-3-1 adenocarcinoma cell line, qHTS therapeutic library screen (AID 1346986); also: nearly all actives have a fitted effect of over 60% in size
Procedure, shortened: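 Using luminescence to quantify ATP, parental and P-gp-overexpressing KB cells were compared after 72 h compound titration. KB-8-5-11 was also run with the P-gp inhibitor tariquidar.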

[2] = P-glycoprotein substrates identified in KB-8-5-11 adenocarcinoma cell line, qHTS therapeutic library screen (AID 1346987); also: nearly all actives have a fitted effect of over 65% in size; also: potency is read from the fitted curve at half-maximal effect
Procedure, shortened: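 In this qHTS, P-gp-rich KB-8-5-11 cells received library compounds across a concentration range. Viability was quantified by luminescence after 72 h at 37 degree C.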

[3] = NS1 protein of Zika virus - qHTS assay to identify small molecule inhibitors in human HEK 293 cells (AID 1347053); also: series mostly up to about 46 µM; nearly all actives have a fitted effect of over 55% in size
Procedure, shortened: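 Readout was TR-FRET using paired anti-NS1 antibodies after 24 h infection of HEK 293 cells with ZIKV MR766 (MOI = 0.5). Compound preceded virus by 1 h; reduced signal reflects lower NS1 expression.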

[4] = qHTS for Inhibitors of the Functional Ribonucleoprotein Complex (vRNP) of Lassa (LASV) Arenavirus: LASV Primary Screen - GLuc reporter signal (AID 1347082; calls by dose curve; tested in HEK293 reporter line; also: series mostly up to about 57 µM; nearly all actives have a fitted effect of over 60% in size)
[5] = qHTS for Inhibitors of the Functional Ribonucleoprotein Complex (vRNP) of Lassa (LASV) Arenavirus: Viability assay - alamar blue signal for LASV Primary Screen (AID 1347083; calls by dose curve; tested in HEK293 reporter line; also: series mostly up to about 57 µM; nearly all actives have a fitted effect of over 80% in size)
[6] = qHTS for Inhibitors of the Functional Ribonucleoprotein Complex (vRNP) of Lymphocytic Choriomeningitis Arenaviruses (LCMV): Viability assay - alamar blue signal for LCMV Primary Screen (AID 1347085; calls by dose curve; tested in HEK293 reporter line; also: series mostly up to about 57 µM; nearly all actives have a fitted effect of over 80% in size)
[7] = biological target: Nucleoprotein (Lymphocytic choriomeningitis virus (strain Armstrong)) (UniProt P09992); experiment: qHTS for Inhibitors of the Functional Ribonucleoprotein Complex (vRNP) of Lymphocytic Choriomeningitis Arenaviruses (LCMV): LCMV Primary Screen - GLuc reporter signal (AID 1347086; calls by dose curve; also: series mostly up to about 57 µM; nearly all actives have a fitted effect of over 70% in size)
[8] = Identifying Small Molecule Inhibitors of Pancreatic Cancer Stem Cells (Panc1, Spheroid) (AID 1259359); conditions: Panc1 spheroid cancer stem cell viability;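 also: potency is read from the fitted curve at half-maximal effect; compound exposure lasted 48 h before reading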
Procedure, shortened: (§1)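 Viability is scored by CellTiter-Glo luminescence 48 h after dosing, expressed as percent activity against vehicle and no-cell references. Spheroid formats rely on cells cultured 14 days in stem cell media beforehand.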

[9] = Identifying Small Molecule Inhibitors of Pancreatic Cancer Stem Cells (SN12C, Spheroid) (AID 1259360); conditions: Potency: SN12C spheroid viability; also: potency is read from the fitted curve at half-maximal effect
Procedure, shortened: (§2)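 Adherent (2D) versus sphere (3D) formats; spheres generated 14 d in SCM beforehand. Compound transferred by pin tool after 4 h, 48 h incubation, CellTiter-Glo endpoint.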

[10] = Identifying Small Molecule Inhibitors of Pancreatic Cancer Stem Cells (A278, Adherent) (AID 1259361);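 also: viability read after 48 h compound exposure; nearly all actives have a fitted effect of over 35% in size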
Procedure, shortened: as §1

[11] = Identifying Small Molecule Inhibitors of Pancreatic Cancer Stem Cells (SN12C, Adherent) (AID 1259358);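 also: potency is read from the fitted curve at half-maximal effect; cell survival measured after 48 h of compound exposure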
Procedure, shortened: as §1

[12] = Identifying Small Molecule Inhibitors of Pancreatic Cancer Stem Cells (Panc1, Adherent) (AID 1259362); conditions: Potency: viability; also: potency is read from the fitted curve at half-maximal effect
Procedure, shortened: as §2

[13] = Natriuretic polypeptide receptor (hNpr1) antagonism - Pilot counterscreen GloSensor control cell line (AID 1347045; calls by dose curve; also: series mostly up to about 38 µM)
Procedure, shortened: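 HEK293 cGMP-sensor cells; 2% GloSensor reagent 2 h RT; LOPAC compounds in 1:5 titrations 30-50 min; 50 uM SNP 20 min; luminescence pre-read and post-read.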

[14] = biological target: Atrial natriuretic peptide receptor 1 (Homo sapiens) (UniProt P16066); experiment: Natriuretic polypeptide receptor (hNpr1) antagonism - Pilot screen (AID 1347049; calls by dose curve;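 also: HEK293 cells with hNpr1 and GloSensor cGMP luciferase stimulated by 0.1 nM hNppA; agonist-evoked cGMP luminescence read 20 min after hNppA addition; series mostly up to about 58 µM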)
Procedure, shortened: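 Cells expressing receptor plus cGMP biosensor are seeded and incubated overnight at 37C, then loaded with GloSensor reagent (2% final) at room temperature for 2 h. Library compounds go on for 30 min. A pre-read precedes agonist (hNppA, 0.1 nM final) and a 20-min readout.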

[15] = biological target: Atrial natriuretic peptide receptor 2 (Homo sapiens) (UniProt P20594); experiment: Natriuretic polypeptide receptor (hNpr2) antagonism - Pilot subtype selectivity assay (AID 1347050; calls by dose curve)
Procedure, shortened: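 Read-out: GloSensor luminescence (CCD imager), baseline vs post-stimulation. HEK293 cells expressing hNpr2; compounds pre-incubated 30-50 min at ambient temperature; hNppC 1 nM final, 20 min.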

[16] = biological target: T1, Tyrosine-protein phosphatase non-receptor type substrate 1 (Homo sapiens) + Leukocyte surface antigen CD47 (Homo sapiens) (UniProt P78324+Q08722); experiment: CD47-SIRPalpha protein protein interaction - LANCE assay qHTS validation (AID 1347057; active = well fitted curve in the direction sought with a large enough effect in the signal ratio, with a control signal flat, not every such curve was filed as active; the % refers to the signal ratio; also: series mostly up to about 38 µM)
Procedure, shortened: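 Inhibition of soluble CD47/SIRPalpha ectodomain association by titrated compounds, measured as 665/615 nm time-resolved FRET ratio after sequential 30 min room-temperature incubations.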

[17] = biological target: T1, Tyrosine-protein phosphatase non-receptor type substrate 1 (Homo sapiens) + Leukocyte surface antigen CD47 (Homo sapiens); experiment: CD47-SIRPalpha protein protein interaction - HTRF assay qHTS validation (AID 1347058; active = well fitted curve in the direction sought with a large enough effect in the signal ratio, not every such curve was filed as active; the % refers to the signal ratio; also: series mostly up to about 38 µM)
Procedure, shortened: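 Soluble extracellular domains (6His-CD47, Avi-tag-biotinylated SIRPalpha) in PBS pH 7.4 with 0.05% IGEPAL CA-630. Compounds were preincubated 30 min at RT with CD47 and anti-His-Eu, then SIRPalpha and SAV-XL665 were added. TR-FRET 665/615 ratio.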

[18] = biological target: T1, Tyrosine-protein phosphatase non-receptor type substrate 1 (Homo sapiens) + Leukocyte surface antigen CD47 (Homo sapiens); experiment: CD47-SIRPalpha protein protein interaction - Alpha assay qHTS validation (AID 1347059);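 also: bead proximity luminescence from CD47 binding SIRPalpha after compound preincubation with SIRPalpha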
Procedure, shortened: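 In PBS (pH 7.4) with 0.05% IGEPAL CA-630, compound is preincubated with biotin-Avi-SIRPalpha ectodomain before His-CD47 ectodomain and affinity beads are added. Light-protected room-temperature incubations; AlphaScreen readout.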

[19] = biological target: Parathyroid hormone/parathyroid hormone-related peptide receptor (Homo sapiens) (UniProt Q03431); experiment: qHTS for PTHR1 Agonists: Optimization Screen against the NCGC LOPAC library (AID 1347079);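 also: GloSensor cAMP luminescence in HEK-293 GP2 cells expressing human PTHR1 with IBMX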
Procedure, shortened: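 Signal increase flags agonism. GP2 cells, derived from HEK-293, express human PTHR1 and a GloSensor cAMP construct.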

Chain of Nucleoprotein (Lymphocytic choriomeningitis virus (strain Armstrong)) (P09992 whole entry, looked up): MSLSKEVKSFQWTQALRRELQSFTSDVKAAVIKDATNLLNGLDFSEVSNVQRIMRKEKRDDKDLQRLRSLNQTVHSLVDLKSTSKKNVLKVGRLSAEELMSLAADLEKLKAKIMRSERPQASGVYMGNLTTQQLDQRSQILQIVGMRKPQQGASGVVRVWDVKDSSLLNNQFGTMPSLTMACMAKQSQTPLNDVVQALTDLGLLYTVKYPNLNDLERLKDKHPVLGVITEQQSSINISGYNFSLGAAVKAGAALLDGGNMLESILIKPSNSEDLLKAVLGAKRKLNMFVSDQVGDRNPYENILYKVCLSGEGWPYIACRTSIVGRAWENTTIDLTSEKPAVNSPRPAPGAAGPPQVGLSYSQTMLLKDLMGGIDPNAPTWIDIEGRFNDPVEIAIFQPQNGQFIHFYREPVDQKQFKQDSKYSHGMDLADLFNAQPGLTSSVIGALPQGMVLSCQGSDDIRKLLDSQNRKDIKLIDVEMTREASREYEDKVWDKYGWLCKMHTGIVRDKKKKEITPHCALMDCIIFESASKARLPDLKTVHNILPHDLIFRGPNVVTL
T1 sequence (P78324 whole entry, looked up, the tested form may be a part): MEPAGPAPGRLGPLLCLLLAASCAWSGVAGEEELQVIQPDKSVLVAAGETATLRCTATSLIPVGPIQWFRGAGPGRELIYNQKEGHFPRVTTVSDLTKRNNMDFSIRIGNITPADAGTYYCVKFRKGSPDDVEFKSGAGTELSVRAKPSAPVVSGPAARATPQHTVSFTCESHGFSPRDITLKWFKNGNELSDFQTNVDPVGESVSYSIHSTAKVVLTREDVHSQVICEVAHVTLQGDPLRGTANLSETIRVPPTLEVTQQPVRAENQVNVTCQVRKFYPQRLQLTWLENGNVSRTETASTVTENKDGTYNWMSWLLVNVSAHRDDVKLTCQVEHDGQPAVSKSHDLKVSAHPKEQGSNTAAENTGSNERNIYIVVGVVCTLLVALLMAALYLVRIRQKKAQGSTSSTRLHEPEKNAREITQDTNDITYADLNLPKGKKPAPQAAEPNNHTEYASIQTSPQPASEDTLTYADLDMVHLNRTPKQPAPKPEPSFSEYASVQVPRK
T1 sequence (Q08722 whole entry, looked up, the tested form may be a part): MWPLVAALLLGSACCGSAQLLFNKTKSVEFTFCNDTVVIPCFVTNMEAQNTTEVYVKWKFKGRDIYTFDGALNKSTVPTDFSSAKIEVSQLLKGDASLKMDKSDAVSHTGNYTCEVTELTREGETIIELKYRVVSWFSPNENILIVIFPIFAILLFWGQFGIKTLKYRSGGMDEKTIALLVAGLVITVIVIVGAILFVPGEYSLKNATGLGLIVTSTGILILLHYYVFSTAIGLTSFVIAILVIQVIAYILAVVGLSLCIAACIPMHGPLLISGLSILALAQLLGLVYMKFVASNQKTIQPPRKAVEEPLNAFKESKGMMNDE
Chain of Parathyroid hormone/parathyroid hormone-related peptide receptor (Homo sapiens) (Q03431 whole entry, looked up): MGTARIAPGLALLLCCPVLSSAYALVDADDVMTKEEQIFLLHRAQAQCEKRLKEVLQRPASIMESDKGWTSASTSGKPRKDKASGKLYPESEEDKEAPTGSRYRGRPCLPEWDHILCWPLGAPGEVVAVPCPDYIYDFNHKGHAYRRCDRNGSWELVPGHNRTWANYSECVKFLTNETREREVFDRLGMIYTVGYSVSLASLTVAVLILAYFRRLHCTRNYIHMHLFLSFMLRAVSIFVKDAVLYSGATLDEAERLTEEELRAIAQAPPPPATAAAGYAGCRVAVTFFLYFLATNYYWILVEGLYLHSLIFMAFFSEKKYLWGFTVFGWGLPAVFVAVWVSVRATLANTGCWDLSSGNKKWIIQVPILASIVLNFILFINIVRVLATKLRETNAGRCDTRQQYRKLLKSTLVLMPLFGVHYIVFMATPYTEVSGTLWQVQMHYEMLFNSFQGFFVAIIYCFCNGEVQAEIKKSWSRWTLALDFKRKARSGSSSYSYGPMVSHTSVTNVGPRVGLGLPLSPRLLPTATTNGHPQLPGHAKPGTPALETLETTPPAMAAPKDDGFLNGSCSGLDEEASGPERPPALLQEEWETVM
Chain of Atrial natriuretic peptide receptor 2 (Homo sapiens) (P20594 whole entry, looked up): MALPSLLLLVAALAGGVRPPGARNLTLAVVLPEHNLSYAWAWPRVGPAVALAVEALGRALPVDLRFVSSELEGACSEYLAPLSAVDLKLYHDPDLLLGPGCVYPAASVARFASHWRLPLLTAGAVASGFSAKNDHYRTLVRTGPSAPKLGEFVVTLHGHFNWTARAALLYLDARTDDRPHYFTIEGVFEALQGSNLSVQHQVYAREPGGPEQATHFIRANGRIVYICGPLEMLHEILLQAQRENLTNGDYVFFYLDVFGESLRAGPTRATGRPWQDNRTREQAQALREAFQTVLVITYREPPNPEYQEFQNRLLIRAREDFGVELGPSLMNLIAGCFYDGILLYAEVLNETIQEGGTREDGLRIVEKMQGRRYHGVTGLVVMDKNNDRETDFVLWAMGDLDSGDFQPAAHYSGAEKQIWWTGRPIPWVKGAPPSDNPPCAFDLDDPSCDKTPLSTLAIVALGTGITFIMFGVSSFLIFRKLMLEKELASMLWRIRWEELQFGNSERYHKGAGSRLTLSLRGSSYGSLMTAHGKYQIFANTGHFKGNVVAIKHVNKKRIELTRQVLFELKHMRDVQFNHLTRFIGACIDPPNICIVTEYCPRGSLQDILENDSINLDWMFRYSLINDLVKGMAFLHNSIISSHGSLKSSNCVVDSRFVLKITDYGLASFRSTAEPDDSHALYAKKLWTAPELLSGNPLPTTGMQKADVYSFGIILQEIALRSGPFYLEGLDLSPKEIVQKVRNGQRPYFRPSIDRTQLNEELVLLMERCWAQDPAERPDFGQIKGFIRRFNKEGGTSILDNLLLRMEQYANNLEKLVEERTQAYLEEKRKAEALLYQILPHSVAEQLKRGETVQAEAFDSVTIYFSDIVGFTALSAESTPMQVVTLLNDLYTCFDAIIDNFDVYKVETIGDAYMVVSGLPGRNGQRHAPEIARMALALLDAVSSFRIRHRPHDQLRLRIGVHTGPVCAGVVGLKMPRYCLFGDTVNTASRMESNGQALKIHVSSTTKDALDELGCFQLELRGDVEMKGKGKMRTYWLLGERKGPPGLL
Chain of Atrial natriuretic peptide receptor 1 (Homo sapiens) (P16066 whole entry, looked up): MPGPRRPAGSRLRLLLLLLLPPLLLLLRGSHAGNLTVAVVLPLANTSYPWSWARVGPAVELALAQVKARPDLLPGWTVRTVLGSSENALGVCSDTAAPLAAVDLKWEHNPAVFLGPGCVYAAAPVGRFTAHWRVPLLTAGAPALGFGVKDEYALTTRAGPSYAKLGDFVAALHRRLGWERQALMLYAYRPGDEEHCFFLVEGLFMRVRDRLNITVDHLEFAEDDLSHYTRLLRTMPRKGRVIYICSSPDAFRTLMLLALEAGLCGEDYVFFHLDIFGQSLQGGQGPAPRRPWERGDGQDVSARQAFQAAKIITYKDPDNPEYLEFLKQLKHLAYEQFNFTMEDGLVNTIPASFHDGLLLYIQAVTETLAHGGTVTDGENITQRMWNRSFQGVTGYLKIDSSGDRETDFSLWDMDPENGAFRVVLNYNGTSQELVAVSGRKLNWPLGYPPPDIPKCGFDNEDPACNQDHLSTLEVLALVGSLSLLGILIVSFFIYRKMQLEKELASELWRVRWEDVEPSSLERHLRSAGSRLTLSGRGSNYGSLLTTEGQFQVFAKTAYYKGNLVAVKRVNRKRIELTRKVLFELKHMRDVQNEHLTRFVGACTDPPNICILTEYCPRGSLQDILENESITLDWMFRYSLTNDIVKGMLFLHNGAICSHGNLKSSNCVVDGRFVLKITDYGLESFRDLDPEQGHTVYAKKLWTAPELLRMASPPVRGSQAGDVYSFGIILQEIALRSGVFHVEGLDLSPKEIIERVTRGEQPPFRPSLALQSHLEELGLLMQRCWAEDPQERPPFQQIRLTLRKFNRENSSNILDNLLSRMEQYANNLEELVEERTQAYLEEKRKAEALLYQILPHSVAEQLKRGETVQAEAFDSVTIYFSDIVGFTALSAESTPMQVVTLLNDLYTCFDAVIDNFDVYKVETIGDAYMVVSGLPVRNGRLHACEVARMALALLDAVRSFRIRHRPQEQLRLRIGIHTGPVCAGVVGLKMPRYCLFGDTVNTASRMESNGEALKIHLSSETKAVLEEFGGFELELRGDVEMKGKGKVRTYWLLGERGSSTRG

CCCN1CCO[C@@H]2c3cc(O)ccc3OC[C@@H]21
inactive: Potency [1] | Potency [2] | Potency [3] | Potency [4] | Potency [5] | Potency [6] | Potency [7]

CC(C)[C@]12O[C@H]1[C@@H]1O[C@]13[C@]1(O[C@H]1C[C@H]1C4=C(CC[C@@]13C)C(=O)OC4)[C@@H]2O
active: Potency [8] 23.5 nM | Potency [9] 11.8 nM | IC50 (viability decrease) [10] 6.6 nM | Potency [2] 20.6 nM

C=CCON=C(C[C@H]1O[C@@H]2O[C@]3(C)CC[C@@H]4[C@H](C)CC[C@@H]([C@H]1C)[C@@]24OO3)[C@H]1O[C@@H]2O[C@]3(C)CC[C@H]4[C@H](C)CC[C@@H]([C@@H]1C)[C@@]24OO3
active: Potency [11] 93.5 nM | IC50 (viability decrease) [10] 52.6 nM | Potency [12] 66.2 nM | Potency [2] 16600 nM

NC1CC1c1ccccc1 (centres undefined)
inactive: Potency [2] | Potency [13] | Potency [14] | Potency [15] | Potency [3] | outcome [16] | outcome [17] | Potency [18] | outcome [19] | Potency [4] | Potency [5] | Potency [6] | Potency [7]

O=C(O)C(Cl)Cl
inactive: Potency [1] | Potency [2] | Potency [3] | Potency [4] | Potency [5] | Potency [6] | Potency [7]

CCc1c(C(=O)C(N)=O)c2c(OCC(=O)O)cccc2n1Cc1ccccc1
inactive: Potency [1] | Potency [2] | Potency [4] | Potency [5] | Potency [6] | Potency [7]

O=C(NCC1CCOCC1)c1cnc(Nc2ccc(Cl)cc2Cl)nc1C(F)(F)F
inactive: Potency [1] | Potency [2] | Potency [3] | Potency [4] | Potency [5] | Potency [6] | Potency [7]

CC[C@@H](C(N)=O)N1CCCC1=O
inactive: Potency [2] | Potency [13] | Potency [14] | Potency [15] | Potency [3] | outcome [16] | outcome [17] | Potency [18] | outcome [19] | Potency [6] | Potency [7]
